Data on 60 compounds can be found in PubChem BioAssay AID720596 (The Scripps Research Institute Molecular Screening Center, 2013).

The campaign covered roughly 370,000 compounds. About 1,600 (0.43%) were called active. For the sample, actives were picked, then their nearest neighbours and some compounds at random. A number with no mark means an inactive call. No stated cut-off is given here; in the data, active means inhibition above about 24%; inactive means the rest.

This experiment concerns the target Major prion protein (Homo sapiens) (UniProt P04156). Put plainly: inhibitors of human cell surface prion protein PrPC, primary screen, cell-based, TR-FRET (AID 720596). Further: 0% = median of the test wells and 100% = reference compound wells. The note with it: TR-FRET read-out, at 13.8 µM, hits give high values. (In general: Time-resolved FRET reads energy transfer from a long-lived donor to a nearby acceptor.)
As for `COC(=O)c1sccc1NC(=O)CC1C(=O)NCCN1C(=O)Nc1ccc(F)cc1F` (stereo not given), the inhibition (in general, the relative decrease from the control value, in per cent) was 4.59%.
Next, `Nc1nc(NC(=O)/C=C/c2ccc(F)cc2)nn1-c1ccccc1`: -4.74%; `COc1ccc(-c2cc(C(F)(F)F)nc(SCCC(=O)NCc3ccco3)n2)cc1`: -0.14%; `CC(=O)N1CCCc2cc(S(=O)(=O)N3CCCC(C(=O)N4CCN(c5cccc(Cl)c5)CC4)C3)ccc21` (stereo not given): 40.4% (active).
Take `Cc1ccc(Cl)cc1N1CCN(C(=O)c2cccc3c(=O)c(C)c(-c4ccccc4)oc23)CC1`: the inhibition is 3.53%.
The result for `COc1cc2[nH]c(=S)n(Cc3ccc(C)o3)c(=O)c2cc1OC` reads -2%; that for `COC(=O)Cc1nc2c(N)nc(N)nc2[nH]c1=O`, 4.68%.
The result for `O=C(Oc1ccccc1)Oc1ccc2c(c1)oc(=O)c1ccccc12` reads 31.3% (active); that for `Cc1ccc(S(=O)(=O)N2CCOCC2)cc1NC(=O)c1ccncc1`, 7.08%; that for `COc1ccc2ccccc2c1CNc1nnnn1C`, -6.2%.
Next, `CCOc1ccc(C(CC(=O)O)n2cnnn2)cc1OC` (stereo not given): -3.65%; `CCN(CC(=O)NCc1cccs1)C(=O)/C=C/c1ccc(C)cc1`: -4.17%; `COc1cccc2sc3cc(NCC[C@@H]4CCCN4C)ccc3c(=O)c12`: 44.1% (active).
For the compound `Cc1ccc(SC(CC(=O)c2ccc(C(C)(C)C)cc2)C(=O)O)cc1` (stereo not given), the inhibition was -2%.
In the case of `COc1ccc(C(=O)N2CCCCC2c2cc(C(=O)Nc3ccccc3)no2)cc1` (stereo not given), the inhibition was 6.89%.
Regarding `Cc1ccsc1C(=O)OCC(=O)Nc1cccc(F)c1`, the inhibition was 25.2% (active).
Consider `Cc1cccc(CS(=O)(=O)c2ncc(Cl)c(C(=O)Nc3ccc(F)cc3)n2)c1`, for which the inhibition is 54.3% (active).
The result for `CSc1ncccc1C(=O)NCc1ccccc1Cl` reads -4.63%; that for `COc1cccc(Cn2cc(COC(=O)Nc3ccc(F)cc3)nn2)c1`, 6.34%.
The result for `CCc1c(N=O)c(-c2ccccc2)n(O)[n+]1[O-]` reads -1.69%; that for `CCCCC(CC)CNCc1cccn1CCN1CCOCC1` (stereo not given), -0.03%; that for `CC(C)CCN1CCC(C)(NC(=O)c2ccccc2)C1=O` (stereo not given), -6.7%.
Take `c1ccc(-n2ncc(-c3nn[nH]n3)n2)cc1`: the inhibition was 1.91%.
The result for `O=C(Nc1ccc(C2CC2(Cl)Cl)cc1)c1cccc([N+](=O)[O-])c1` (stereo not given) reads 25.6% (active).
Next, `O=C(CCS(=O)(=O)c1ccccc1)Nc1ccc(Cl)c(Cl)c1`: 4.48%; `COc1ccccc1NC(=O)COC(=O)CNC(=O)C1CCCCC1`: -3.12%; `Cc1cc(=O)n2[nH]c(-c3sccc3-n3c(C)ccc3C)cc2n1`: 13.4%.
Turning to `Cc1sc2c(c1C)c(=O)n(-c1ccccc1)c1nncn21`, the inhibition is -3.5%.
`CC1CC(=O)Nc2ccccc2N1C(=O)COc1ccc2cc(Br)ccc2c1` (stereo not given): the inhibition was -0.09%.
Next, `CC(=O)N1c2ccc(S(=O)(=O)N3CCC(C(=O)NC4CCCCC4C)CC3)cc2CC1C` (stereo not given): 6.59%.
As for `CC1(C)CC(N2CCN(C(c3ccccc3)c3ccccc3)CC2)=CC(=[N+]2CCCCC2)C1`, the inhibition is 24.4% (active).
The result for `O=C(NC1CCCC1)C1c2ccccc2OCC(=O)N1CC(F)(F)F` (stereo not given) reads 1.68%; that for `CC(=O)N1c2ccc(S(=O)(=O)N3CCC(C(=O)NCc4ccc(F)cc4)CC3)cc2CC1C` (stereo not given), -0.57%; that for `COc1cc(OC)c(C(=O)OC(C)C(=O)Nc2cc(C(F)(F)F)ccc2Cl)cc1OC` (stereo not given), -3.19%.
Next, `Cc1ccc(Cl)cc1NC(=O)C1CCN(S(C)(=O)=O)CC1`: 4.88%; `CC(C)c1ccc(NC(=O)[C@@H](NC(=O)N2CC(=O)Nc3ccccc32)C(C)C)cc1`: 3.7%.
Next, `Cc1ccc(-c2nc3ccccc3c(=O)n2-c2ccc(Br)cn2)cc1`: 0.03%; `Cc1ccc(NS(=O)(=O)c2cccs2)cc1S(=O)(=O)N1CCCCCC1`: 2.21%.
With `N#Cc1c(-c2ccc(Cl)cc2)c2c([nH]c1=S)CCCC2`, the inhibition was -2.9%.
On to `CCc1nc2ccc(C(=O)NCCNC(C)=O)cn2c1N(CC)Cc1cccc(Br)c1`, for which the inhibition is 1.46%.
Next, `CC1=C(C(=O)Nc2cccc(C(=O)NCC(C)c3ccccc3)c2)SCCO1` (stereo not given): 12.5%; `Cc1ccc(Sc2ccc(NC(=O)c3ccc(F)cc3)cc2C#N)cc1`: -3.85%; `O=C(Nc1cc(F)cc(F)c1)OC1CCC12CCC(c1ccccc1)CC2` (stereo not given): 4.41%.
Next, `CN(C(=O)CSc1nc(C2CC2)nc2ccccc12)c1nc(-c2ccccc2)cs1`: -2.06%; `O=C(/C(=N\O)n1cncn1)c1ccc(Br)cc1Br`: -3.03%.
The result for `O=C(Cc1ccccc1)Nc1cccc(NC(=O)c2ccccc2)c1` reads 30.2% (active).
`N#Cc1ccc(-c2nc3c(Cl)cc(C(F)(F)F)cn3c2Cc2ccccc2C(F)(F)F)cc1`: the inhibition was 6.77%.
As for `CCc1c(C)[nH]c(=S)c(C#N)c1C`, the inhibition was 10%.
For `O=C(CC(O)(C(F)(F)F)C(F)(F)F)Nc1ccc(Cl)c(Cl)c1`, the inhibition is 64.7% (active).
The result for `CC(=O)N1c2ccc(S(=O)(=O)N3CCCC(C(=O)NCc4ccc(Cl)cc4)C3)cc2CC1C` (stereo not given) reads 10.5%; that for `CCSc1nc(C)c(CCOc2cccc(C)c2)c(=O)[nH]1`, 4.37%.
The result for `Cc1nc(NC(=O)CCC(=O)O)sc1C(=O)N(C)C` reads 0.26%; that for `O=C(Nc1ccc(F)cc1)Nc1nnc([C@H]2C[C@H](O)[C@@H](CO)O2)s1`, 1.64%.
Take `COc1ccc(NC(=O)CN(C)C(=O)c2cc(C3CC3)nn2-c2ccccc2)cc1`: the inhibition was 10.2%.
The result for `O=C(Nc1ccc(S(=O)(=O)N2CCOCC2)cc1)c1ccc2ncsc2c1` reads 0.06%.
Next, `COc1ccc(-c2cc(-c3nnc(SCc4ccc([N+](=O)[O-])cc4)n3N)[nH]n2)cc1`: 0.13%; `CCCN(CCC)S(=O)(=O)c1ccc(C(=O)N2CC3CCC(CC3)C2)cc1`: 0.5%.
The result for `CCCOc1ccc(C2C(C(=O)c3ccc(C)o3)=C(O)C(=O)N2CCCn2ccnc2)cc1` (stereo not given) reads 39.3% (active); that for `CCOc1ccccc1OCCCNCc1ccccc1`, -4%; that for `COc1ccc(Cn2cccc(NC(=O)Nc3ccc(C#N)cc3)c2=O)cc1`, 4.26%.
